Measured values from article PMC12864922, “TDP-43 directly inhibits mRNA accumulation in neurites through modulation of mRNA stability”.
In all, about 9,900 sequences were measured (“r (bound/input frequency ratio)”: median about 0.7, highest 2% from about 6.5 on). This is one part of a sample in which the highest values are shown more often than they occur.

B1: ENSMUSG00000032194.167|Kank2 (ssRNA)
RNA: GGGAGUUCUACAGUCCGACGAUCGCUUCGAUAUCCGCAUGCUAAGAGUAAACAGAGACUGUGAUACUGACCAAGUACAGGCGCUCGCUAUGAAGCCCAUAUGUUCCUGAUUAAGAGCUGGCUGGCCUCAGAGCACUCCCAGAACUAGCUUAAAGUGACAGGCUUUGCUGAAAUCCAAAGGGACAAAAGAGUAGUUUUAUGUUUGUGUGUUUGUUUUUAAUGCCCUGGAGCUCCUGCUGGUGACAGGAGAGACAGACAGGCUGCACCUUUCUCUAACUGGGGUUCCUUUCUGGCCCCAGGAUCUCUCUUGCGGUCGCACUAGUGUGGAAUUCUCGGGUGUCAAGG
B2: ENSMUSG00000061578.337|Ksr2|72:76 (ssRNA)
RNA: GGGAGUUCUACAGUCCGACGAUCGCUUCGAUAUCCGCAUGCUAACCAGUCACCUGCCUCCCAGGGUUCUGCCUUGCCCUUAAGCUAGGGUCCUUCAAGCAUCCACAGACUUAGACACACGUGGUAACAUGCUUGUAAUCCUGGCACUCUGGAGGCUGAGGCAGGAGGAUAACAAGUCUAGACUAUAUAUGAUUUCUGAGGGUCUGUUAGUGAAUAAGUACCUGGAUGACAUGGGACAAGUCCCAGCCUUCCCUGCUCCUGCGCUGCUCUUCCUCUUAUGGGAUAGGGUCUAGGUCAAAUGUCACUCUUGCGGUCGCACUAGUGUGGAAUUCUCGGGUGUCAAGG
B3: ENSMUSG00000061578.1309|Ksr2 (ssRNA)
RNA: GGGAGUUCUACAGUCCGACGAUCGCUUCGAUAUCCGCAUGCUAUCUGCACCCAACUGAAUCUCCCACCCUCAAGUGUACCUCUCAGGAUAUCCCCAGGCACACGAAGAUGGAAUGGAAAGCCAGUGGGUAUCUCCCACCCACUUAGAUGCUGAUGGCCUGGGACUAUAAACAGGGACAGUUGGGUCUCCUAAGGAAUAGCUUCCAGGUCCAGGAUGCUGGCAUCUCCCAGAGAGAACUCCAUCCCCUGACCACCAAGGCCUUUGUAGAAGCAGGAAUCUCUUCCUCCUGUCCCACAGCCCCCACUCUUGCGGUCGCACUAGUGUGGAAUUCUCGGGUGUCAAGG
B4: ENSMUSG00000029636.197|Wasf3 (ssRNA)
RNA: GGGAGUUCUACAGUCCGACGAUCGCUUCGAUAUCCGCAUGCUAGACUUCCCCUCUCCUGCCCUGAUCCUUUUUACCAAAUGGCGAUUCCAUAGUCCUGGCUGAGGCAGGGGCUCAAAGUCCAGUGUCUGCUUUGCAAUUCUGGAAGGACAGCUGCUUAUUUAAAUAAGUCUGUGAUAUCCGCAGGCUUGGGUUACAGGGAGGACCUUGCAGAGGGACCAGGACACUGCCUUCCCUUAGGUGCAUUAUUUACGUGGCCUGCAGCUCUUAAUAUCUCUCACUGUUUAUGAAAAGAAAGAUUCAGACUCUUGCGGUCGCACUAGUGUGGAAUUCUCGGGUGUCAAGG
B5: ENSMUSG00000029636.77|Wasf3 (ssRNA)
RNA: GGGAGUUCUACAGUCCGACGAUCGCUUCGAUAUCCGCAUGCUAAAGAUCACUGGCUGUGUGUCUCAGUGAUGUCUUCCAACCAGUGGGUGAUACGUUUUCCUGUUUCUUCCCUUUGCAAAUUGAAUUCCAGGUAGAUAUGGUUGUAGAGGGGAAAGUUUAACAAAUCAGAAUGAAAUGUUUGUCUGUUUGCACACUGGGCCUGGUGGCCUCCAAGGAAAUGUGUACGAUCGUUUGCUUUCUCUAUCUUGGCGCUUGCAACCGAGAGCGGCCAUUUUUAUGAGGGGAGCCCUGUGGGUACUCAUCUCUUGCGGUCGCACUAGUGUGGAAUUCUCGGGUGUCAAGG
B6: ENSMUSG00000090935.714|Synj2bp (ssRNA)
RNA: GGGAGUUCUACAGUCCGACGAUCGCUUCGAUAUCCGCAUGCUAAGAGCUCUGCUCUCUGAGCAUCUGCCCCAGAUACAGAGGCAGAGUAUGAAGUGGAACAUUGUUUUAUUCCUAGGUGCUCAGGACAGACUGAUCAACCUCCAGUAACAUAUGUGGUUAGUAAGUGCUUCAGCUUGUGUAGCCAUUAAUAACCAAGUCAUAGGAUUGUGAAUCUAAAAUACUCCUGGGUAAAAUUUGUAUUAGAAUGGAAAAAAAAAUGAGGGUCAGAAAGGUGAGCUAACUUCAAGUUAGAUACUCCCCUCCUCUUGCGGUCGCACUAGUGUGGAAUUCUCGGGUGUCAAGG
B7: ENSMUSG00000061578.632|Ksr2|56:60;95:99 (ssRNA)
RNA: GGGAGUUCUACAGUCCGACGAUCGCUUCGAUAUCCGCAUGCUAUAGAGGGGACGGACAGCUCCCUGACCCUGGAUGGCCAGGAAUGGUGCUAGCUAGGCACACAGCCAAGCCCUUGAGGCUACUGUGAGUUAUGAGAACACACCAACCCUCAGCCCACAGACUGCAUAUGCCCCAGGACAGCUGUGAAGGUGACCCAAUACAAAAUCGUAAACUAACUUAAAACCAUUAAGGGUUUUUGUUUUGUUGUUGUUUGCUGGCUUUUUGUUUUUUGGGUUGGUUUUCUUUUUCUUUCUUUCUUUUUUCUCUUGCGGUCGCACUAGUGUGGAAUUCUCGGGUGUCAAGG
B8: ENSMUSG00000029636.427|Wasf3 (ssRNA)
RNA: GGGAGUUCUACAGUCCGACGAUCGCUUCGAUAUCCGCAUGCUAAGCUAGGUGGAUGGGUGGGUGGAUACAUGGAUGAGUGGAUGGGUGGAUUGGUGGGUGAGUGGAUAGGUGAAUGGAUGAUAGGUGGUGGAUGGUUGAGUGGGUGGAUUCAUGAUGGAUGGAUGGAUGGAUGGAUGGAUGGAUGGAUGGAUGAGUGGAUGGAUAAUAGGUUGAUGGGUGGAUAGGUAGAUGAGUGAAUAGAUAGAUAUAGAUCAGUGGGAGGAUUGGAAAGUAGGUGAAUGAAUGGAUGGCAGAUAGAUGGACUCUUGCGGUCGCACUAGUGUGGAAUUCUCGGGUGUCAAGG
B9: ENSMUSG00000029636.430|Wasf3 (ssRNA)
RNA: GGGAGUUCUACAGUCCGACGAUCGCUUCGAUAUCCGCAUGCUAGUGGAUACAUGGAUGAGUGGAUGGGUGGAUUGGUGGGUGAGUGGAUAGGUGAAUGGAUGAUAGGUGGUGGAUGGUUGAGUGGGUGGAUUCAUGAUGGAUGGAUGGAUGGAUGGAUGGAUGGAUGGAUGGAUGAGUGGAUGGAUAAUAGGUUGAUGGGUGGAUAGGUAGAUGAGUGAAUAGAUAGAUAUAGAUCAGUGGGAGGAUUGGAAAGUAGGUGAAUGAAUGGAUGGCAGAUAGAUGGAUCAAUUACAGAUGGAUGGCUCUUGCGGUCGCACUAGUGUGGAAUUCUCGGGUGUCAAGG
B10: ENSMUSG00000029636.428|Wasf3 (ssRNA)
RNA: GGGAGUUCUACAGUCCGACGAUCGCUUCGAUAUCCGCAUGCUAGUGGAUGGGUGGGUGGAUACAUGGAUGAGUGGAUGGGUGGAUUGGUGGGUGAGUGGAUAGGUGAAUGGAUGAUAGGUGGUGGAUGGUUGAGUGGGUGGAUUCAUGAUGGAUGGAUGGAUGGAUGGAUGGAUGGAUGGAUGGAUGAGUGGAUGGAUAAUAGGUUGAUGGGUGGAUAGGUAGAUGAGUGAAUAGAUAGAUAUAGAUCAGUGGGAGGAUUGGAAAGUAGGUGAAUGAAUGGAUGGCAGAUAGAUGGAUCAAUUCUCUUGCGGUCGCACUAGUGUGGAAUUCUCGGGUGUCAAGG

biological target: TDP-43 (Homo sapiens, UniProt Q13148 1-414); assay: RNA Bind-n-Seq with designed 260-mer pool; 25 mM Tris-HCl, 150 mM KCl, 3 mM MgCl2, BSA (printed 500 mg/mL), 20 units/mL SUPERase IN; pH not stated; 500 nM RNA pool, 1 h, 4 C; TDP-43 5, 50, 500 nM; high values mean tight binding; details: protein: recombinant; tags: SBP (GST cleaved off with PreScission; pGEX-GST-SBP)
Sequence (Q13148 whole entry): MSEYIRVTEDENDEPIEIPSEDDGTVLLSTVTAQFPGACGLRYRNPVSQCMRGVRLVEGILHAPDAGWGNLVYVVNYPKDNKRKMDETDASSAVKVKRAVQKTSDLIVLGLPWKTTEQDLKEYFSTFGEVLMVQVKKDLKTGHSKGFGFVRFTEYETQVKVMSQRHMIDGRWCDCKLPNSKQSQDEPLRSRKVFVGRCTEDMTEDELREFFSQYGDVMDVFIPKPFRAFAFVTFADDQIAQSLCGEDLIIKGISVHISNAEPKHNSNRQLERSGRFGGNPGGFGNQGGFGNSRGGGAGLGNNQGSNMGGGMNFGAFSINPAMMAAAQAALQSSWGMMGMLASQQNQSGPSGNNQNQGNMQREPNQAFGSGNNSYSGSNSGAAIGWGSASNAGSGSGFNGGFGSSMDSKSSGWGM
How it was run: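 Binding (R) is the ratio of each oligo's mapped-read-normalized abundance in the bound fraction to its abundance in the input. To obtain it, SBP-tagged recombinant TDP-43 (5, 50 or 500 nM) on streptavidin beads was incubated with 500 nM of an in vitro-transcribed 260-nt 3′ UTR oligo pool for 1 h at 4 °C in 25 mM Tris-HCl, 150 mM KCl, 3 mM MgCl2, BSA and SUPERase IN. The RNA retained after washing was released with biotin, then reverse transcribed, amplified by PCR and sequenced.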

Binder | binding signal
B1 | 3.92 R (bound/input frequency ratio)
B2 | 0.335 R (bound/input frequency ratio)
B3 | 0.602 R (bound/input frequency ratio)
B4 | 0.304 R (bound/input frequency ratio)
B5 | 4.99 R (bound/input frequency ratio)
B6 | 1.22 R (bound/input frequency ratio)
B7 | 0.54 R (bound/input frequency ratio)
B8 | 4.15 R (bound/input frequency ratio)
B9 | 4.31 R (bound/input frequency ratio)
B10 | 8.28 R (bound/input frequency ratio)
